# From PubChem BioAssay
# PNC inhibitor: perinucleolar compartment assembly inhibition; PC3M PTB-GFP, PNC prevalence imaging, 16 h; hits give low values; activity change (PNC), negative = inhibition, % at 10 µM; actives 3.1% (n = 140,000);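 active = readout at or below -70, meaning at least 70% loss of cells showing the perinucleolar compartment, a nuclear body marking cancer cells; inconclusive = readout between -30 and a set limit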;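 note: plate controls were DMSO wells for no effect and camptothecin positive control wells for full effect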
#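 Compounds are pinned in duplicate onto adhered PC3M cells stably expressing GFP-tagged PTB and incubated 16 h at 37 C. Cells are then fixed, nuclei stained with Hoechst, and PNC-positive cells counted.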
# ALDH1A1 inh: blocks purified human ALDH1A1 activity. P00352. Purified ALDH1A1, NADH fluorescence, propionaldehyde substrate. Potency, µM (doses to about 75.3 µM), for the others: top-dose activity, negative = inhibition, usual class: inhibitors. actives 7.3% (n = 220,000). AID 1030;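 note: potency is the fitted concentration of half-maximal effect; plate controls were no enzyme wells and a reference inhibitor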
# Target sequence (P00352 whole entry, looked up): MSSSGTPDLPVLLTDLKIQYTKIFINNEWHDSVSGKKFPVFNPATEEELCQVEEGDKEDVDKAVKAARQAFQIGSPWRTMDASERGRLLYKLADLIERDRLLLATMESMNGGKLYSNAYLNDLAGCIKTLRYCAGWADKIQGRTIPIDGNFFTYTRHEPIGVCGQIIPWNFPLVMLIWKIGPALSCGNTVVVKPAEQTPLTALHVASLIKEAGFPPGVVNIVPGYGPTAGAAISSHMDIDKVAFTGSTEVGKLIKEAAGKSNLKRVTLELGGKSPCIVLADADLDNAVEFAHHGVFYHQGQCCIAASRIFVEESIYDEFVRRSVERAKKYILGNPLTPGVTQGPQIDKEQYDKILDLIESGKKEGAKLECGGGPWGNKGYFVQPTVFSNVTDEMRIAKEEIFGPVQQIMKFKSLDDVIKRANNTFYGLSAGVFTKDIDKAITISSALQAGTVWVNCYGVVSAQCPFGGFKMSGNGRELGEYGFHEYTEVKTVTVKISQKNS
# Luc counter: counter-screen: inhibitors of Kinase-Glo firefly luciferase; actives 0.28% (n = 200,000); Kinase-Glo luciferase, ATP luminescence, 8 min; Q27757; Potency, µM (titrated, usually from 38.3 µM), inactives show at the highest dose activity change, negative = inhibition, hits mostly inhibitors; active = well fitted inhibition curve with a large enough effect; inconclusive = small, poorly fitted or top-dose-only effect; note: potency is the fitted concentration of half-maximal effect; nearly all actives have a fitted effect of over 60% in size
#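 Inhibition of Kinase-Glo luciferase light generation was assessed at 10 uM ATP in pH 7.2 imidazole buffer, with luminescence measured after eight minutes at ambient temperature.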
# HPGD inh: HPGD (human) dehydrogenase inhibition | Potency, µM, for inactives: at the top dose activity change, negative = inhibition, hits mostly inhibitors | actives 4.3% (n = 150,000) | purified HPGD, NADH fluorescence kinetic, PGE2 substrate | AID 894 | P15428; note: potency is the fitted concentration of half-maximal effect
# Target sequence (P15428 whole entry, looked up): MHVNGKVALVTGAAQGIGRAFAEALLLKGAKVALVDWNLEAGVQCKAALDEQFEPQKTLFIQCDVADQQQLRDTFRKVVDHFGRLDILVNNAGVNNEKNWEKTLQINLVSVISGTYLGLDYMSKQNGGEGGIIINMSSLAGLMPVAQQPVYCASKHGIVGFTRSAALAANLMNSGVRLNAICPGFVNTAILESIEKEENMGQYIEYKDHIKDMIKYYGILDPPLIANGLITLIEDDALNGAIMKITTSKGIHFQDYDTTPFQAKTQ
#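 20 nM HPGD preincubated 15 min at room temperature with compound in 50 mM Tris-HCl pH 8, 0.01% Tween 20. Started with 1 mM NAD+ and 30 uM prostaglandin E2; NADH fluorescence (360/450 nm) read 5 times over 30-s intervals, last minus first.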
# IMPase cell inh: membrane-permeable compound that blocks inositol monophosphatase | CHO-M1 cells, IP1 accumulation, HTRF TR-FRET ratio | inhibition (IP1 accumulation), % at 46.1 µM | AID 901 | P97697 | 120,000 tested, under 10 active; active = well fitted curve in the direction sought with a large enough effect in the signal ratio, not every such curve was filed as active; inconclusive = small, poorly fitted or top-dose-only effect, or a change in a side signal; inactive = no such curve, though single readings can be large or run the other way; the % refers to the signal ratio;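 note: cells stimulated with carbachol in lithium chloride buffer; plate controls were DMSO basal wells for no effect and reference inhibitor wells for full effect; higher means more IMPase inhibition seen as more IP1 and lower FRET ratio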
#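 Seeded CHO-M1 cells were dosed with compound at up to 46 uM, stimulated with carbachol for 30 min, then lysed in IP-One detection reagents. Higher IP1 lowers the TR-FRET signal.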
# LMNA splice mod: changes lamin A minigene splicing in HeLa cells | HeLa LMNA splicing GFP/RFP minigene ratio, 48 h | Potency, µM (highest dose often 46.1 µM), inactives show at the highest dose ratio change, negative = inhibition, usual class: inhibitors | actives 0.01% (n = 200,000); active = well fitted inhibition curve with a large enough effect in the signal ratio, with a control signal flat, not every such curve was filed as active; inconclusive = small, poorly fitted or top-dose-only effect, or effect the other way, or a change in a side signal; the % refers to the signal ratio; note: potency is the fitted concentration of half-maximal effect
#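 S3 HeLa stable clones carrying a lamin A-EGFP splicing minigene plus DsRed2 were seeded at 600 cells/well in Opti-MEM with 2% FBS, pin-dosed and incubated 48 h at 37°C. Acumen cytometry (488 nm) gave the GFP/RFP total-intensity ratio.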
# An asterisk follows results filed as active; ? = inconclusive; / = not tested or not shown; ! = not confirmed by another sample; [ ] = dose if it differs, or a comment. Rows were chosen to be rich in hits. Some 10% of all compounds tested hit in one or more screens of this group. Unless noted, calls come from the whole dose curve; as a rule, active = well fitted inhibition curve with a large enough effect (not every such curve was filed as active); inconclusive = small, poorly fitted or top-dose-only effect, or another doubt; inactive = no such curve, though single readings can be large or run the other way. Unless noted, % is set by controls: 0 for no effect and ±100 for the full control effect.
SMILES,PNC inhibitor,ALDH1A1 inh,Luc counter,HPGD inh,IMPase cell inh,LMNA splice mod
COCC(=O)C(C(=O)OC)[C@H](CCc1ccccc1)NC(=O)OC (stereo not given in full),/,-7%,-2%,-10%,/,/
CC(/C=C/c1ccc(O)cc1)=N/O,?,-9%,-10%,-19%,-2,?
Cc1cc(/C=N\NC(=O)CC(=O)NC2CCCCC2)c(C)n1-c1ccc(Cl)cc1,?,?,5%,-18%,-8,-6%
CCc1ccccc1NC(=O)c1cc(S(=O)(=O)N(CC)c2ccccc2)ccc1F,/,/,/,/,/,-7%[46 µM]
COC(=O)c1sccc1NC(=S)N1CCN(c2ccc(F)cc2)CC1,29,-7%,5%,-3%,/,?
C=CCNC(=O)c1onc(CCl)c1C(=O)OC,3,-8%,3%,-7%,-1,?
CN(C1CCCCC1)S(=O)(=O)Cc1ccccc1,35,-95%,3%,18µM*,10,7%
Cc1cccc(NC(=O)CSc2nc(NS(=O)(=O)c3ccccc3)cc(=O)[nH]2)c1,/,28µM*,0%,/,/,/
Cc1cc(NC(=S)N(CCCN2CCOCC2)Cc2ccco2)ccc1Cl,-118*,-13%,-1%,-16%,/,?
Cn1cnnc1SCC(=O)Nc1ccc2c(c1)CCC2,31,-4%,-2%,-1%,-8,3%
COc1cc2c(c3oc(-c4ccccc4)cc(=O)c13)C=CC(C)(C)O2,/,10µM*,/,/,/,/
S=c1[nH]nc(Cc2cccs2)n1-c1cccc2ccccc12,-6,-5%,2%,25µM*,/,8%
S=C(Nc1cccc(Cl)c1Cl)Nn1cnnc1,18,2.8µM*,0%,25µM*,0,-5%
C#CCNc1nc(C)nc2c1nnn2Cc1ccccc1F,?,11µM*,1%,-4%,3,11%
CCOC(=O)c1c(NC(=O)CSc2nncs2)sc(C)c1C,-1,-8%,0%,0%,6,10%
O=C(Nc1cc(C(F)(F)F)ccc1N1CCCC1)c1cccnc1,-89*,-3%,-1%,-8%,-6,16%
COCc1nnc(NC(=O)CCc2ccccc2)s1,?,-11%,3%,2%,-10,-10%
O=C(c1ccncc1)N1CCC2(CCCN(c3cccc(-c4ccccc4)c3)C2)CC1,/,-9%,-1%,-17%,/,/
COc1ccc(NC(=O)/C(=C/c2ccc(OC(C)=O)c(OC)c2)NC(C)=O)cc1,50,4µM*,-2%,-14%,/,3%
CCCCC(=O)NC(=S)Nc1cccc(NC(=O)c2ccccc2)c1,/,?,-1%,/,/,/
COc1ccc(S(=O)(=O)Nc2ccc3oc4c(c3c2)C(=O)CC(C)(C)C4)cc1,/,/,/,/,-3,/
COc1ccccc1-c1ccc(NC2CCCCC2)nn1,108,-5%,-3%,7.1µM*,4,-15%
COc1ccc2[nH]cc(CCO)c2c1,/,-6%,/,/,/,/
Cc1ccc(CNC(=O)c2ccc3c(=O)n(CCCN4CCCC4=O)c(=S)[nH]c3c2)cc1,32,?,-1%,-26%,-10,9%
O=C(O)CP(=O)(O)O,20,8%,-2%,32µM*!,-1,?
SMILES,PNC inhibitor,ALDH1A1 inh,Luc counter,HPGD inh,IMPase cell inh,LMNA splice mod
C=CCN(CC=C)C(=S)NC(=O)c1ccc(-c2ccccc2)cc1,?,?,1%,?,7,?
Cc1ccc(S(=O)(=O)NNC(=S)NC(=O)c2ccc([N+](=O)[O-])cc2)cc1,82,18µM*,1%,28µM*,/,4%
COc1ccc2oc(=O)c(-c3nc4ccccc4o3)cc2c1,-81*,?,-4%,?,-6,-20%
COCCCNc1nc(SCc2ccccc2)nc2sc3c(c12)CCC3,-17,-10%,-2%,-12%,7,9%
N#C/C(=C\c1cn(Cc2ccccc2C#N)c2ccccc12)C(=O)NCc1cccs1,69,7.9µM*,-5%,?,5,8%
Cc1ccc(NC(=O)CSCC(=O)O)cc1,/,1%,-1%,/,/,/
Cc1ccnc(NC(=O)c2ccc3c(c2)OCO3)c1,/,-11%,13µM*,/,/,-4%[46 µM]
COc1ccc(C(C#N)N2CCC(c3ccccc3)=N2)cc1OC (stereo not given),/,2.2µM*,1%,/,/,?
C=CCN1C(=O)C(CC(=O)Nc2ccc(C)cc2)SC1=Nc1c(C)n(C)n(-c2ccccc2)c1=O (stereo not given),11,2%,-1%,-5%,-3,-4%
N#CC1=C(Nc2ccccc2)SC=C(c2ccccc2)N=C1N1CCOCC1,-12,25µM*,-5%,-18%,9,7%
O=C(c1ccccc1)c1ccc(OCCOCCN2CCN(Cc3ccccc3)CC2)cc1,/,18µM*,-1%,/,/,-1%[46 µM]
O=C1CCCC=C1[C@H](O)c1ccc([N+](=O)[O-])cc1,/,-4%[13.5 µM],/,/,/,/
O=C(/C=C\c1ccc(O)c(O)c1)O[C@@H](Cc1ccc(O)c(O)c1)C(=O)O,/,-1%,4%,28µM*,8,/
Cc1cc(C(=O)Cn2nnc3ccccc3c2=O)c(C)n1-c1ccccc1F,-87*,?,-5%,?,-2,?
CCOC(=O)c1c(NC(=O)CSc2nnnn2-c2ccccc2)sc2c1CCC(C)C2 (stereo not given),52,-8%,-1%,-15%,-1,12%
O=C1CC(SC(=NCc2ccc3c(c2)OCO3)Nc2ccccc2)C(=O)N1 (stereo not given),-115*,?,-4%,-2%,0,-2%
Cc1nn(C)cc1/C=N/NC(=S)Nc1ccccc1,0,25µM*,-14%,28µM*,-3,-3%
COc1ccc(NS(=O)(=O)c2cccc(-c3n[nH]c(=S)n3Cc3ccccc3)c2)cc1,/,0.45µM*,0%,/,/,?
O=C(NC1CCCCC1)C(Cc1ccccc1)NS(=O)(=O)c1cccs1 (stereo not given),10,?,-1%,0%,2,6%
Cc1cc2n(n1)CCCN2C(=O)Nc1cccc(C)c1C,/,/,/,/,/,-6%[46 µM]
O=C(NCc1cccs1)C1CC(c2ccc(Cl)c(Cl)c2)=NO1 (stereo not given),/,?,-3%,/,/,-4%[46 µM]
CCOC(=O)C1(CCCc2ccccc2)CCN(C(=O)CCc2cnn(C)c2)CC1,/,?,1%,/,/,5%[46 µM]
CN=c1scc(-c2ccccc2F)n1/N=C/c1ccc(O)c(O)c1O,/,5.6µM*,11µM*,/,/,-2%[9.22 µM]
Cc1cc(C)n(S(=O)(=O)c2ccc(Cl)c(Cl)c2Cl)n1,20,6%,4%,-15%,8,0%
NNC(=O)Cc1cn(-c2ncc(C(F)(F)F)cc2Cl)c2ccccc12,-10,-4%,-2%,-14%,8,-4%
